Source: PubChem BioAssay (NCI)
About 83,000 compounds went through this panel and 20% of them were active in at least one assay; those are over-represented in the sample as a whole.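 Interpretation: 100, growth as untreated; towards 0, rising growth inhibition; 0, no net growth; 0 to -100, cell death. Compounds scoring below 10 were considered active.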 Activity calls are given as the source filed them.

Each compound was assayed on NCI/ADR-RES ovarian (assay: NCI-60 one-dose screen, 48 h (100 = growth as untreated, 0 = no growth, -100 = all killed)). Details: 10 µM unless noted.
Description: Growth inhibition of the NCI/ADR-RES human […] tumor cell line is measured as a screen for anti-cancer activity. Cells are grown in 96 well plates and exposed to the test compound for 48 hours. Compounds are tested at a single concentration, which is 10^-5 M for most compounds. The reported endpoint is percent growth (GI% or GIPRCNT), where numbers from 0 - 100% represent growth inhibition, and numbers from -100% - 0 represent cell death. For example, a value of 40 represents 60% growth inhibition. A value of 0 means no net growth occurred over the course of the experiment. A value of -40 indicates 40% of cells at the beginning of the experiment died by the end of the experiment. A value of -100 means all cells are dead at the end of the experiment.
NCI-60 Human Tumor Cell Lines Screen was performed using the standard one-dose NCI protocol, which is described in more detail at https://dtp.cancer.gov/discovery_development/nci-60/default.htm.
Compounds with GIPRCNT values below 10 were considered active. Activity score was based on GIPRCNT using the following formula: […]
Score is 0 for GIPRCNT values of 100 or above, 50 for GIPRCNT values of 0, and 100 for GIPRCNT values of -100.

Row | Structure (SMILES) | growth
1 | COC(=O)Nc1ccc(NC(=O)OC)cc1 | 104% (inactive)
2 | c1ccc(-c2nnc(Nc3ccc4c(c3)OCCO4)o2)c(NCc2ccncc2)c1 | 4.75% (active)
3 | COc1ccc(C(=O)c2cc3c(N)c(C(=O)Nc4ccc(Br)cc4)sc3nc2C)cc1 | 70% (inactive)
4 | COc1cc2nnn3c4ncccc4c(N=O)c3c2cc1OC | 44.6% (inactive)
5 | COc1cc(C(=O)/C=C/c2c(C)n([O-])c3ccc(Cl)cc3[n+]2=O)cc(OC)c1OC | 39% (inactive)
6 | COc1ccc(C(=O)/C=C/c2ccc(OCc3ccccc3)c(OC)c2)cc1OC | 36.4% (inactive)
7 | CCNC(=S)NNC(=O)c1cc2ccc1CCc1ccc(cc1)CC2 | 101% (inactive)
8 | CC[C@H](CC[C@@H](C)[C@H]1CC[C@H]2[C@@H]3CC=C4C[C@@H](OCCc5nn[nH]n5)CC[C@]4(C)[C@H]3CC[C@]12C)C(C)C | 98.3% (inactive)
9 | CC(C)(C)OC(=O)N1CCN(c2ccc(N)cc2)C(=O)C1 | 102% (inactive)
10 | COc1ccncc1C#Cc1cncc(C(=O)Nc2ccc(CN3CCN(C)CC3)c(C(F)(F)F)c2)c1 | 54.6% (inactive)
11 | CC(C)(C)CC(C)(C)Nc1c(-c2ccc3c(c2)OCO3)nc2cnccn12 | 87.7% (inactive)
12 | COc1cc(NCC(O)CN(CC(C)C)CC(C)C)c2nc(C)ccc2c1 (stereo not given) | 92% (inactive)
13 | COc1ccc(C(=O)c2cc3c(N)c(C(=O)Nc4cccc(Cl)c4)sc3nc2C)cc1 | 8.84% (active)
14 | COc1ccccc1Nc1cc(O)c2c(=O)cc(-c3ccccc3)oc2c1 | 11.5% (inactive)
15 | Cc1[nH]n(-c2cccc(Cl)c2)c(=O)c1/C=C1\C=Nc2ccc(Br)cc21 | 16.3% (inactive)
16 | Clc1nc(Cl)c2ncn(CC3(Cn4cnc5c(Cl)nc(Cl)nc54)COC3)c2n1 | -57.4% (active)
17 | Cc1cc(NC(=O)c2cnc(N3CCN(CCOCCOCCOCCOCCC(=O)N[C@H](C(=O)N4C[C@H](O)C[C@H]4C(=O)N[C@@H](C)c4ccc(-c5scnc5C)cc4)C(C)(C)C)CC3)cn2)c2ncccc2c1 | 90.5% (inactive)
18 | COc1ccc(/C=C/C(=O)c2ccc(Nc3ncnc4ccccc34)cc2)cc1OC | 78.1% (inactive)
19 | COc1ccc2c(c1)OC13Oc4cc(OC)ccc4C=C1CCCC3=C2 | 21.6% (inactive)
20 | O=C1/C(=C\c2cn(Cc3ccccc3)c3ccc(Br)cc23)c2ccccc2N1c1c(Cl)cccc1Cl | 98.4% (inactive)

Row | Structure (SMILES) | growth
21 | O=c1nc2n(nc1/C=C/c1ccco1)CC(c1ccc(Cl)cc1)=NN2 | 100% (inactive)
22 | Nc1nc(N)nc(NCc2ccccc2)n1 | 100% (inactive)
23 | CC(C)Cc1ccc(C(C)C(=O)NCc2ccc(Cn3c(=O)sn(-c4ccc(Cl)cc4)c3=O)cc2)cc1 (stereo not given) | 90.3% (inactive)
24 | Cc1cccc(Oc2ccc(Nc3ncnc4ccc(NC(=O)CNCCO)cc34)cc2Cl)c1 | 76.1% (inactive)
25 | COc1ccc(C(O)c2cc3c(N)c(C(=O)Nc4ccccc4)sc3nc2C)cc1 (stereo not given) | 13.7% (inactive)
26 | Nc1nnc2cc(Cl)ccc2n1 | 96.3% (inactive)
27 | N/C(=N\N=C\c1cc2ccccc2s1)N/N=C/c1cc2ccccc2s1 | 103% (inactive)
28 | O=C(CN1CCOCC1)Nc1ccc2ncnc(Nc3ccc(OCc4cccc(F)c4)c(Cl)c3)c2c1 | 44.7% (inactive)
29 | CC(C)(C#N)N1CCN(c2ccccc2Cl)CC1 | 98.8% (inactive)
30 | Cc1cc(Nc2cccc(C(F)(F)F)c2)n2c(nc3ccccc32)c1C#N | 47.9% (inactive)
31 | COc1ccc(C2CC(c3cccc(Nc4ccncc4)c3)=NN2c2ccc(Cl)cc2)cc1 (stereo not given) | 62.3% (inactive)
32 | C(=N\Nc1ncc(-c2cc3cc4c(cc3o2)OCO4)s1)/c1c[nH]c2ccccc12 | 10.7% (inactive)
33 | COc1ccc(C(=O)c2cc(C)c(OC)c(C)c2)c(OC)c1N(C(=O)C(Cl)Cl)C(=O)C(Cl)Cl | -1.2% (active)
34 | Fc1ccc(C2CC(c3cccc(Nc4ccncc4)c3)=NN2c2cc(Cl)cc(Cl)c2)cc1 (stereo not given) | 64.3% (inactive)
35 | O=C(N/N=C/c1ccncc1)c1ccccc1Nc1cccc(C(F)(F)F)c1 | 70.7% (inactive)
36 | COc1cccc(-c2nc3occn3c2-c2ccnc(NCCCNS(=O)(=O)c3cccc(F)c3)n2)c1 | 85.8% (inactive)
37 | CC(C)NC(=O)N1C(=O)CCC1NNC(=O)c1ccc([N+](=O)[O-])cc1 (stereo not given) | 95% (inactive)
38 | N#Cc1ccc(-c2ccc3c(c2)NC(=O)/C3=C\c2ccc[nH]2)cc1 | 100% (inactive)
39 | COc1ccc(/C=C(/c2ccccc2)[N+](=O)[O-])cc1 | 7.74% (active)
40 | O=C(Nc1sc2c(c1C(=O)O)CCCC2)c1cccc(C(F)(F)F)c1 | 93.3% (inactive)
